From PubChem BioAssay AID1159580 (chemical genetic matrix, 2015)
The campaign covered roughly 5,500 compounds. About 2,000 (36%) were called active. About 18% were inconclusive and are not listed. The list shows a part of the results. A number with no mark means an inactive call. No stated cut-off is given here; in the data, active means normalized growth mostly below about 0.91 (no sharp cut-off); inconclusive means no clear call, values can overlap the other calls; inactive means mostly above about 0.92.

Test: chemical genetic growth profiling, strain panel (AID 1159580);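 further: tested at 20 µM; growth read once vehicle control cultures reached saturation at 30 °C; 1 = growth at the plate median or of vehicle wells; lower values mean less growth of the strain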
Conditions: S. cerevisiae deletion strains, growth OD

Molecule `Oc1c(Br)cc(Br)cc1C=Nc1ccccn1` has a normalized growth (locus YBL105C, strain PKC1, active compounds read low) of 0.969, a normalized growth (locus YBR135W, strain CKS1, active compounds read low) of 0.965 and a normalized growth (locus YBR136W, strain MEC1, active compounds read low) of 0.967. The normalized growth (locus YBR160W, strain CDC28, active compounds read low) was 0.965, the normalized growth (locus YDL017W, strain CDC7, active compounds read low) was 0.958 and the normalized growth (locus YDL028C, strain MPS1, active compounds read low) was 0.96. For the same molecule, the normalized growth (locus YDL108W, strain KIN28, active compounds read low) was 0.978, the normalized growth (locus YDL214C, strain PRR2, active compounds read low) was 0.221 (active) and the normalized growth (locus YDR052C, strain DBF4, active compounds read low) was 0.968. For the same molecule, the normalized growth (locus YDR226W, strain ADK1, active compounds read low) was 0.989, the normalized growth (locus YDR477W, strain SNF1, active compounds read low) was 0.417 (active) and the normalized growth (locus YER123W, strain YCK3, active compounds read low) was 0.119 (active). For the same molecule, the normalized growth (locus YER133W, strain GLC7, active compounds read low) was 0.288 (active), the normalized growth (locus YFR003C, strain YPI1, active compounds read low) was 0.952 and the normalized growth (locus YFR019W, strain FAB1, active compounds read low) was 0.111 (active). The normalized growth (locus YFR028C, strain CDC14, active compounds read low) was 0.984, the normalized growth (locus YGR040W, strain KSS1, active compounds read low) was 0.437 (active) and the normalized growth (locus YGR052W, strain FMP48, active compounds read low) was 0.179 (active). The normalized growth (locus YGR092W, strain DBF2, active compounds read low) was 0.16 (active), the normalized growth (locus YHR030C, strain SLT2, active compounds read low) was 0.133 (active) and the normalized growth (locus YHR079C, strain IRE1, active compounds read low) was 0.135 (active). The normalized growth (locus YHR082C, strain KSP1, active compounds read low) was 0.161 (active), the normalized growth (locus YHR205W, strain SCH9, active compounds read low) was 0.118 (active) and the normalized growth (locus YIL147C, strain SLN1, active compounds read low) was 0.965. For the same molecule, the normalized growth (locus YJL095W, strain BCK1, active compounds read low) was 0.132 (active), the normalized growth (locus YJL128C, strain PBS2, active compounds read low) was 0.937 and the normalized growth (locus YJL157C, strain FAR1, active compounds read low) was 0.165 (active). The normalized growth (locus YJR016C, strain ILV3, active compounds read low) was 0.974, the normalized growth (locus YJR066W, strain TOR1 (second series), active compounds read low) was 0.368 (active) and the normalized growth (locus YJR066W, strain TOR1, active compounds read low) was 0.141 (active). The normalized growth (locus YKL048C, strain ELM1, active compounds read low) was 0.55 (active), the normalized growth (locus YKL067W, strain YNK1, active compounds read low) was 0.213 (active) and the normalized growth (locus YKL101W, strain HSL1, active compounds read low) was 0.375 (active). The normalized growth (locus YKL203C, strain TOR2, active compounds read low) was 0.348 (active), the normalized growth (locus YLR113W, strain HOG1, active compounds read low) was 0.154 (active) and the normalized growth (locus YLR133W, strain CKI1, active compounds read low) was 0.165 (active). For the same molecule, the normalized growth (locus YLR403W, strain SFP1, active compounds read low) was 0.167 (active), the normalized growth (locus YML070W, strain DAK1, active compounds read low) was 0.113 (active) and the normalized growth (locus YMR001C, strain CDC5, active compounds read low) was 0.962. The normalized growth (locus YMR205C, strain PFK2 (second series), active compounds read low) was 0.211 (active), the normalized growth (locus YNL006W, strain LST8, active compounds read low) was 0.895 (active) and the normalized growth (locus YNL020C, strain ARK1, active compounds read low) was 0.14 (active). The normalized growth (locus YNL161W, strain CBK1, active compounds read low) was 0.968, the normalized growth (locus YNL183C, strain NPR1, active compounds read low) was 0.146 (active) and the normalized growth (locus YNL207W, strain RIO2, active compounds read low) was 0.965. The normalized growth (locus YNL222W, strain SSU72, active compounds read low) was 0.96, the normalized growth (locus YNL307C, strain MCK1 (second series), active compounds read low) was 0.23 (active) and the normalized growth (locus YOL136C, strain PFK27, active compounds read low) was 0.116 (active). The normalized growth (locus YOR061W, strain CKA2, active compounds read low) was 0.114 (active), the normalized growth (locus YOR119C, strain RIO1, active compounds read low) was 0.341 (active) and the normalized growth (locus YOR231W, strain MKK1, active compounds read low) was 0.12 (active). For the same molecule, the normalized growth (locus YOR329C, strain SCD5, active compounds read low) was 0.963, the normalized growth (locus YPL031C, strain PHO85, active compounds read low) was 0.296 (active) and the normalized growth (locus YPL153C, strain RAD53, active compounds read low) was 0.23 (active). For the same molecule, the normalized growth (locus YPL204W, strain HRR25, active compounds read low) was 0.304 (active), the normalized growth (locus YPL209C, strain IPL1, active compounds read low) was 0.967 and the normalized growth (locus YPL256C, strain CLN2, active compounds read low) was 0.155 (active). It also gave a normalized growth (locus YPR025C, strain CCL1, active compounds read low) of 0.968, a normalized growth (locus YPR106W, strain ISR1, active compounds read low) of 0.962 and a normalized growth (locus YPR111W, strain DBF20, active compounds read low) of 0.953. The normalized growth (strain NNK1, active compounds read low) was 0.947.
